According to PubChem BioAssay AID1347417 (National Center for Advancing Translational Sciences (NCATS), 2020):
About 5,300 (4.4%) of roughly 120,000 compounds were called active. Not shown: some 22% with an inconclusive outcome. The call rests on the fitted dose curve; in most records, active means well fitted inhibition curve with a large enough effect; inconclusive means small, poorly fitted or top-dose-only effect; inactive means no such curve, though single readings can be large or run the other way. The list comes from a sample in which actives are over-represented; it also holds similar structures and randomly drawn compounds. Where a call stands in place of a potency, no number is given.
Potency means the concentration at half of the fitted maximal effect.

Assay: qHTS Primary assay for Inhibitors of Plasmodium falciparum Dd2 growth in vitro; further: nearly all actives have a fitted effect of over 65% in size
Conditions: P. falciparum Dd2 growth, SYBR Green, 72 h; series mostly up to 28.9 µM
How it was run: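 Readout: SYBR Green fluorescence, 485 nm excitation, 535 nm emission, after ~16 h lysis at 37C. Before that, Dd2-infected red cells (2.5% hematocrit) grew 72 h with compound, 29 uM top final concentration.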
With `O=C(Nc1ccc2ncnc(N3CCCCC3)c2c1)c1ccc2c(c1)OCO2` the Potency was “inactive”. For `Cc1ccc(-c2noc([C@@H]3CCCN3C(=O)c3cc(Cl)ccc3F)n2)cc1`, the Potency was “inactive”. With `O=C(NCC1(COc2ccc(C(F)(F)F)cn2)C[C@@H](O)[C@@H](O)C1)c1ccc(F)cc1` (stereo partly drawn) the Potency was “inactive”. With `Cc1cc(N2CCC(NC(=O)c3ccc(N(C)C)cc3)C2=O)ccc1F` (stereo not drawn) the Potency was “inactive”. In the case of `COc1ccc(-c2nc(C(C)C)nc3c2CN(C(=O)c2ccccc2F)CC3)cc1`, the Potency is reported as “inactive”. In the case of `Cn1cc(CC(=O)N2CCCc3ncc(C(=O)NCc4ccc(F)cc4)cc32)c2ccccc21`, the Potency is reported as “inactive”. In the case of `C=C(C)COc1ccccc1C(=O)NC(C(=O)O)c1c(C)n[nH]c1C` (stereo not drawn), the Potency is reported as “inactive”. In the case of `COc1ccc(CC(=O)N2CCC(Cc3nc(-c4ccccc4)no3)CC2)cc1OC`, the Potency is reported as “inactive”. In the case of `Cc1noc2c(NC3CCCCC3)cc(-c3ccsc3)nc12`, the Potency is reported as “inactive”. With `O=C1NCCCCCN(C(=O)NCCc2ccccc2)[C@H]2CCC[C@@H]12` the Potency was “inactive”. For `CC(=O)c1cc(CN2CCn3nc(C(O)c4ccnn4C)cc3C2)cs1` (stereo not drawn), the Potency was “inactive”. In the case of `CN1C(=O)CC(C(=O)O)C12CCN(Cc1cccc(OC(F)F)c1)CC2` (stereo not drawn), the Potency is reported as “inactive”. With `C[S+](=O)([O-])c1ccc(CC(=O)N2CC(CNC(=O)C3CC3)C3(C2)CN(c2ccccc2)C3)cc1` (stereo not drawn) the Potency was “inactive”. For `Cc1cccc(NC(=O)CSc2nc(-c3ccco3)cc(C(F)(F)F)n2)c1C`, the Potency was “inactive”. With `Cc1cnc(CCNC(=O)Nc2ccccc2F)n1C1CCC1` the Potency was 4.47 µM (active). For `COC(=O)c1ccc(NC(=O)c2cnn(-c3ccc(Cl)cc3)c2C2CCN(C(=O)OC(C)(C)C)CC2)cc1`, the Potency was 7.94 µM (active). With `O=C(c1cc(F)ccc1F)N1CCCCCC1c1nnc(-c2ccccc2)o1` (stereo not drawn) the Potency was “inactive”. In the case of `COc1ccccc1C(=O)NCc1ccnc2[nH]ccc12`, the Potency is reported as “inactive”. For `CC(c1cccs1)N(C)Cc1ccncc1` (stereo not drawn), the Potency was “inactive”. With `Oc1ccc(-c2nc(C3CC3)nc3c2CCN(Cc2cccc(F)c2)CC3)cc1` the Potency was “inactive”. In the case of `CN(CCc1cn[nH]c1)c1ccc(-c2nc(-c3ccccc3F)no2)cn1`, the Potency is reported as “inactive”. For `COc1ccccc1OCCNC(=O)CCc1cc2cc(C)ccc2[nH]c1=O`, the Potency was “inactive”. For `O=[S+]([O-])(c1ccccc1)N1CC2(CCCCN2Cc2cccnc2)Cc2ccccc21` (stereo not drawn), the Potency was 8.91 µM (active). With `Cc1ccc(F)cc1NC(=O)CCSc1nc(-c2ccco2)cc(C(F)(F)F)n1` the Potency was 0.794 µM (active). With `CN1C(=O)[C@@H]2C[C@@H](O)CN2C2(CN(Cc3cnc4ccccc4c3)C2)C1=O` the Potency was “inactive”. For `COc1ccc(-c2ccccc2CN)cc1`, the Potency was 7.94 µM (active). For `Fc1ccc(CN2CC[C@H](c3nnc(-c4ccccc4F)o3)C2)cc1`, the Potency was “inactive”. With `COc1ccccc1CNC(=O)c1ccc(-n2c(C)cc3c2CCCC3)cc1` the Potency was 11.2 µM (active). With `Cc1ccc(C(=O)CC2(O)C(=O)N(CCc3ccccc3)c3ccc(Br)cc32)cc1` (stereo not drawn) the Potency was 10 µM (active). In the case of `O=C(c1ccc(F)cc1)N1CCCC(c2nn(-c3cccc(Cl)c3)c(=O)[nH]2)C1` (stereo not drawn), the Potency is reported as “inactive”. In the case of `CCOc1cccc2cc(-c3cn4c(n3)sc3cc(C)ccc34)c(=O)oc12`, the Potency is reported as “inactive”. For `COc1ccc(-c2nc(CN3CCC(C(=O)NCc4ccccc4)CC3)c(C)o2)cc1OC`, the Potency was “inactive”. In the case of `CC(C)c1ccc2oc(-c3cc(NC(=O)c4cccs4)ccc3Cl)nc2c1`, the Potency is reported as “inactive”. In the case of `COCCNC(=O)C1c2ccccc2C(=O)N(C2CCCC2)C12CCCCC2` (stereo not drawn), the Potency is reported as “inactive”. In the case of `O=C(NCc1ccccc1)[C@@H]1Cc2nc[nH]c2CN1Cc1cccc(OC(F)(F)F)c1`, the Potency is reported as 10 µM (active). In the case of `c1cncc(CNc2cc(-c3cnc4ccccc4n3)c3cc[nH]c3n2)c1`, the Potency is reported as 3.98 µM (active). With `CCn1c(C2CCCN(C(=O)NCC(C)C)C2)nn(C)c1=O` (stereo not drawn) the Potency was “inactive”. In the case of `Cc1ccc(CCNC(=O)c2ccc3c(c2)nc2n3CCC(C)C2)cc1` (stereo not drawn), the Potency is reported as “inactive”. With `CC1=C[C@@H](CNC(=O)COc2ccccc2)[C@H](C(C)C)C[C@H]1CC(=O)NCc1ccccn1` the Potency was “inactive”. For `Cc1ccccc1CN1CCc2ncc(C(=O)NCCOc3ccccc3)n2CC1`, the Potency was “inactive”. For `CCOc1ccccc1CNC(=O)c1ccc(-n2c(C)cc3c2CCC(C)C3)cc1` (stereo not drawn), the Potency was 12.6 µM (active). In the case of `COc1ccc(CCNC(=O)c2noc(-c3ccc(C)cc3)n2)cc1OC`, the Potency is reported as “inactive”. For `Cn1cc(-c2ccccc2)cc1C(=O)NCc1ccc(N2CCOCC2)cc1`, the Potency was “inactive”. In the case of `CN(C)C[C@@H]1CN(C)C[C@H]1NC(=O)C1CCC1`, the Potency is reported as “inactive”. For `COC(=O)[C@@H]1Cc2c([nH]c3ccccc23)[C@H]2C[C@@H](NCCN3CCOCC3)C[C@@H](c3ccccc3F)N21`, the Potency was “inactive”. With `CCOC(=O)c1c(C)[nH]c(C)c1S(=O)(=O)N(C)CC(=O)N1CCN(c2ccccc2)CC1` the Potency was “inactive”. In the case of `CCn1cc(S(=O)(=O)N2CC[C@H]3C(=O)NCCCCCCN(Cc4ccncc4)[C@@H]3C2)cn1`, the Potency is reported as “inactive”. With `Cn1ccnc1CNC(=O)C[C@@H]1C[C@H]2O[C@H](CNC(=O)NCc3ccccc3)[C@@H](O)[C@H]2O1` the Potency was “inactive”. For `CC(C)c1nc2nccc(-c3ccc4c(c3)OCCCO4)n2n1`, the Potency was “inactive”. For `COc1cc(C(=O)Nc2ccc(OCc3cc(=O)n4cc(C)sc4n3)cc2)cc(OC)c1OC`, the Potency was “inactive”. For `O=C(Nc1ccc(C2(C(=O)N3CCCCCC3)CCC2)cc1)C1CC1`, the Potency was “inactive”. With `CCC(CC)NC(=O)c1ccc(-c2nnc3ccc(NC(=O)C4CCC4)cn23)cc1` the Potency was 2.51 µM (active). With `CCC(=O)Nc1ccc2nnc(-c3ccc(C(=O)Nc4ccc(OC)cc4)cc3)n2c1` the Potency was 0.708 µM (active). For `COc1ccc(-c2cn3c(n2)sc2cc(C(=O)Nc4ccc(F)cc4)ccc23)cc1`, the Potency was “inactive”. In the case of `O=C(Nc1ccc2ncnc(N3CCCCC3)c2c1)C1CCCCC1`, the Potency is reported as “inactive”. For `COC[C@@H]1CN(Cc2ccc(F)c(OC)c2)C[C@H]1C(=O)N(C)C`, the Potency was “inactive”. For `CCc1cc2c(-c3ccccc3)cc(=O)oc2c2c1OCN(Cc1ccc(C)cc1)C2`, the Potency was 2.24 µM (active). For `CCn1c2c(c(=O)n1Cc1ccccc1)CCN(C(=O)Cc1ccc3c(c1)OCO3)C2`, the Potency was “inactive”. In the case of `Cc1ccc(Cn2c(=O)n(Cc3nc(-c4ccccc4)no3)c(=O)c3cc4c(cc32)OCO4)cc1`, the Potency is reported as “inactive”. In the case of `Cc1ccc(CN2COc3cc(C)c4c(oc(=O)c5ccccc54)c3C2)cc1`, the Potency is reported as 1.12 µM (active). In the case of `COCCn1cc2c3c(cccc31)CN(C(=O)c1c(F)cccc1Cl)CC2`, the Potency is reported as “inactive”. With `O=C(Nc1ccc(Cl)cc1)c1nc2c(o1)CCN(Cc1ccsc1)CC2` the Potency was “inactive”. In the case of `COCCn1ncc(N2CCC(NC(=O)C3CCC3)CC2)cc1=O`, the Potency is reported as “inactive”.
